# Inconclusive results are not listed. Values without a mark were called inactive. Calls come from the whole dose curve; as a rule, active = well fitted curve in the direction sought with a large enough effect; inconclusive = small, poorly fitted or top-dose-only effect, or another doubt; inactive = no such curve, though single readings can be large or run the other way.
# Experiment: Viability counterscreen for antagonist of constitutive androstane receptor (CAR) against the NCATS DSHEA and TCM libraries (AID 1794837);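 note: compound exposure lasted 24 h before viability reading; 0% is about no effect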
# Settings: CAR reporter cell line viability counterscreen, qHTS; series mostly up to 40 µM; viability change, negative = cytotoxic: at the top concentration
# Source text: Assay Development and Screening Technology Laboratory (ADST)
# National Center for Advancing Translational Sciences (NCATS), Rockville, MD
# National Institute of Health (NIH), Bethesda, Maryland
# Dietary Supplements and Natural Products have minor oversight of their safety and efficacy. We assembled a collection of Dietary Supplements and Natural Products (DSNP) as well as Traditional Chinese Medicinal (TCM) Plant extracts, which were screened against an in vitro panel of assays, including a liver cytochrome p450 enzyme panel, CAR/PXR signaling pathways, and P-gp transporter assays, to assess their activity. This pipeline facilitated the interrogation of Natural Product-Drug Interaction (NaPDI) through prominent metabolizing pathways. In addition, we compared the activity profiles of the DSNP/TCM substances with those of an approved drug collection. Many of the approved drugs have well-annotated mechanisms of action (MOA) while the MOAs for most of the DSNP and TCM samples remain unknown. Based on the premise that compounds with similar activity profiles tend to share similar targets or MOA, we clustered the library activity profiles to identify overlap with the NCATS Pharmaceutical Collection to predict the MOAs of the DSNP/TCM substances. Overall, we highlight four significant bioactivity profiles (measured by p-values) as examples of this prediction.
# To this end, we profiled both collections for potential CAR and/or PXR activity, employing a previously published 1536-well qHTS assay.
# PROTOCOL TABLE (as described by Inglese J, Shamu CE and Guy RK. 2007)
# SEQUENCE No. (e.g., 1, 2, 3, etc.); […] (e.g., Cells, Incubation, Reagent, etc.); VALUE; DESCRIPTION.
# 1; Cells; 4 uL; 1536-well white Greiner assay plate.
# 2; Incubation; 5 hours; 37C, 95% humidity, 5% CO2.
# 3; Compounds; 23 nL; Kalypsis pin tool (Wako USA) equipped with 1536-well pin head to transfer to the assay plates.
# 4; Reagent; 1 uL; 48 uM CITCO (final concentration).
# 5; Incubation; 24 hours; 37C, 5% CO2.
# 6; Detection Reagent 1; 1 uL; CellTiter-Fluor (Promega).
# 7; Incubation; 1 hour; 37C, 5% CO2.
# 8; Detector 1; Fluorescence intensity; ViewLux plate reader (excitation 405 nm, emission 540 nm).
# 9; Detection Reagent 2; 4 uL; ONE-Glo Luciferase reagent (Promega).
# 10; Incubation; 30 min; room temperature.
# 11; Detector 2; Luminescence intensity; ViewLux.
# NOTES (numbers refer to Sequence numbers above)
# 1. 4 uL of HepG2-CYP2B6-hCAR cells at 6.25 x 10^5 cells/mL (2,500 cells/well) were dispensed using a Multidrop Combi dispenser in tissue culture-treated 1536-well white assay plates (Greiner Bio-One) in the same culture media, without geneticin and blasticidin included.
# 2. Plates were incubated for 5 hours at 37C, 95% humidity, and 5% CO2 to allow for cell attachment.
# 3. Compounds (final concentrations of most substances ranged from 15.6 nM to 31.9 uM), positive control (for antagonist mode: PK11195 with a final concentration range 2.8 nM to 92 uM), and toxicity control tetraoctyl ammonium bromide (final concentration of 92 uM) were transferred (23 nL) via pintool (Wako Automation).
# 4. After compound transfer, plates were dispensed with 1 uL of the known hCAR agonist 6-(4-Chlorophenyl)imidazo[2,1-b][1,3]thiazole-5-carbaldehyde O-(3,4-dichlorobenzyl)oxime (CITCO, final concentration of 48 uM) in the antagonist mode using a BioRAPTR FRDTM.
# 6. 1 uL of CellTiter-Fluor (Promega, Madison, Wisconsin) was added using a BioRAPTR FRDTM.
# 8. Fluorescence intensity (Ex/Em = 405 nm/540 nm) is obtained using the ViewLux plate reader to determine cell viability.
# 9. 4 uL of ONE-Glo Luciferase reagent (Promega) was added to each well using the BioRAPTR FRDTM,
# 10. Luminescence intensity is read using the ViewLux detector.
# Inglese J, Shamu CE and Guy RK, Reporting data from high throughput screening of small molecule libraries, Nature Chemical Biology, 2007, 3(8): 438-441. doi.org/10.1038/nchembio0807-438.
row,SMILES,"viability change, negative = cytotoxic [%]"
1,COc1cc2c(cc1O)CC1c3c(cc(O)c(OC)c3-2)CCN1C (centres undefined),-1.38
2,COC(=O)C1=CO[C@@H](C)[C@@H]2CN3CC[C@@]4(C(=O)Nc5ccccc54)[C@@H]3CC12 (some centres undefined),0.658
3,CCCCCCCCCCCCCCCCCCCC(=O)O,1.5
4,COc1ccc2c(c1O)-c1c(OC)c(OC)cc3c1[C@H](C2)N(C)CC3,5.41
5,C=C[C@H]1CN2CCc3c([nH]c4ccccc34)[C@H]2C[C@@H]1/C(=C\OC)C(=O)OC,-18.9
6,CC[C@@H]1CN2CC[C@]3(C(=O)Nc4ccccc43)[C@@H]2C[C@@H]1/C(=C\OC)C(=O)OC,-13.8
7,COC1=CC(=O)OC(CCc2ccccc2)C1 (centres undefined),11.6
8,N#CC(O[C@@H]1O[C@H](CO[C@@H]2O[C@H](CO)[C@@H](O)[C@H](O)[C@H]2O)[C@@H](O)[C@H](O)[C@H]1O)c1ccccc1 (some centres undefined),9.63
9,COC1=C[C@@]23CCN(C)[C@H](Cc4ccc(OC)c(O)c42)C3=CC1=O,9.41
10,C=CCc1ccc2c(c1)OCO2,-4.88
11,C=C[C@H]1CN2CC[C@@]3(C(=O)Nc4ccccc43)[C@@H]2C[C@@H]1/C(=C\OC)C(=O)OC,-27.1
12,COc1cc2c(cc1O)C[C@H]1c3c(cc(OC)c(O)c3-2)CCN1C,-5.06
13,COc1cc2c(cc1O)CC1NCCc3cc(OC)c(OC)c-2c31 (centres undefined),-7.69
14,C=C(C)[C@@H]1CCC(C)=C[C@H]1c1c(O)cc(CCCCC)cc1O,-11
